Source: PubChem BioAssay AID2551 (National Center for Advancing Translational Sciences (NCATS), 2010)
Hit rate of the full screen: of about 310,000 compounds, about 17,000 (5.5%) were called active. Not shown: some 11% with an inconclusive outcome. Calls come from the whole dose curve; as a rule, active = well fitted inhibition curve with a large enough effect; inconclusive = small, poorly fitted or top-dose-only effect, or effect the other way; inactive = no such curve, though single readings can be large or run the other way. The list comes from a sample in which actives are over-represented; it also holds similar structures and randomly drawn compounds.

target: Nuclear receptor ROR-gamma (Mus musculus) (UniProt P51450); assay: qHTS for inhibitors of ROR gamma transcriptional activity; settings: Drosophila S2 Gal4-RORgamma UAS-luciferase reporter, 20 h; series mostly up to 53.6 µM; activity change, negative = inhibition: at the top concentration; note: nearly all actives have a fitted effect of over 60% in size
Sequence (P51450 whole entry, looked up, the tested form may be a part): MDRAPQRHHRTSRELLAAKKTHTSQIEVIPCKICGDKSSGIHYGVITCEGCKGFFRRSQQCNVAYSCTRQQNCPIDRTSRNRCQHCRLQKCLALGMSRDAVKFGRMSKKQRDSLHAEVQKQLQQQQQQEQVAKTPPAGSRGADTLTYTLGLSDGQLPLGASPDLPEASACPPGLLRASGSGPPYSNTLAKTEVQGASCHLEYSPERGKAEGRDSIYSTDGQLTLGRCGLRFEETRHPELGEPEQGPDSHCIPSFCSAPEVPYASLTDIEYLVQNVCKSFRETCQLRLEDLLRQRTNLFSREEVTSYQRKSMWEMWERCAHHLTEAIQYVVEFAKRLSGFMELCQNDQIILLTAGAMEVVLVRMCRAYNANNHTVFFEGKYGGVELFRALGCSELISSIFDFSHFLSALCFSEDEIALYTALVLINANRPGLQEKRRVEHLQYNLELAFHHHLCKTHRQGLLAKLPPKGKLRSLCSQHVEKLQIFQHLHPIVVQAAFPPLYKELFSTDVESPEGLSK
In short: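 Stably transfected Drosophila Schneider cells are the test system, with ROR gamma fused to Gal4 and luciferase under UAS control; luminescence is read after 20 hr of 700 uM copper sulfate induction at ambient temperature.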
% is set by controls: 0 for no effect and ±100 for the full control effect; potency is the fitted concentration of half-maximal effect.

Structure (SMILES)	activity change, negative = inhibition	Potency
CCCCN1C(=O)C(C)=C(C)C1OCCc1ccc(OC)c(OC)c1 (centres undefined)	31.1% (inactive)	
COC(=O)c1ccc(NC(=S)NN2CCOCC2)cc1	31.5% (inactive)	
Cc1ccccc1NC(=O)c1cc(S(=O)(=O)Nc2cccc(C(=O)O)c2)ccc1Cl	13.3% (inactive)	
CCOc1ccc(-c2nnc(-c3ccco3)o2)cc1		15.8 µM (active)
CCOC(=O)c1cccc(NC(=O)CCc2nnc3ccc(N4CCOCC4)nn23)c1	-7.72% (inactive)	
O=C(CN1CCN(c2ccc(O)cc2)CC1)Nc1ccc(-c2ccccc2)cc1	-1.13% (inactive)	
O=C1/C(=C\c2cccnc2)CN(Cc2ccccc2)C/C1=C\c1cccnc1		6.31 µM (active)
CCC1=NN(C(=O)Cc2ccc([N+](=O)[O-])cc2)C(O)(c2ccc(Br)cc2)C1 (centres undefined)		11.2 µM (active)
CCN(C(=O)CN1C(=O)/C(=C/c2ccc(F)cc2)SC1=S)C1CCS(=O)(=O)C1 (centres undefined)	-12.7% (inactive)	
CCOC(=O)c1ccc(NC(=O)C2CC(=O)Nc3nc4ccccc4n32)cc1 (centres undefined)	0.863% (inactive)	
CCCCNC(=S)N/N=C1\CCCCc2ccccc21		2 µM (active)
Cc1cccc(OCC(=O)Nc2ccc(C(=O)O)cc2NC(=O)COc2cccc(C)c2)c1	-33.8% (inactive)	
CCn1ccnc1CNC(=O)CC1C(=O)NCCN1Cc1ccc(F)cc1Cl (centres undefined)	8.52% (inactive)	
Cc1cccc(NC(=S)Nc2ccc(Cl)c(Cl)c2)c1		15.8 µM (active)
COc1ccc(O)c(/C=N/N=C/c2cccc([N+](=O)[O-])c2)c1	-10.9% (inactive)	
Cc1ccc(-c2cc(C(=O)NN)n[nH]2)o1	-32.5% (inactive)	
Cc1cccc(N2CCN(C(C)C(=O)N3CCc4ccccc43)CC2)c1C (centres undefined)	-0.135% (inactive)	
CC(=O)Nc1cccc([N+](=O)[O-])c1	-1.22% (inactive)	
CCCOc1ccc(CNC(=O)C2CCN(c3nn4c(=O)cc(C)nc4s3)CC2)cc1	-8.37% (inactive)	
O=C(CC1C(=O)NCCN1C(=O)c1ccc([N+](=O)[O-])cc1)Nc1cccc(Cl)c1 (centres undefined)	-1.47% (inactive)	
NS(=O)(=O)c1ccccc1NC(=O)c1c(O)c2ccccc2[nH]c1=O	-12% (inactive)	
Cc1ccc(NC(=S)N(CCCN2CCC(C)CC2)Cc2ccco2)cc1	-10.4% (inactive)	
Cc1ccc(SCc2c(C(=O)N/N=C/c3cccnc3)nnn2-c2nonc2N)cc1	27.5% (inactive)	
O=Cc1cn(Cc2ccccc2)nc1-c1cccnc1	31.5% (inactive)	
O=C1/C(=C/c2ccc3c(c2)OCO3)CCC/C1=C\c1ccc2c(c1)OCO2		11.2 µM (active)
O=C(O)c1ccc(OCC2CCCO2)cc1 (centres undefined)	-11.8% (inactive)	

Structure (SMILES)	activity change, negative = inhibition	Potency
O=C(CCc1nnc(Cc2ccc3c(c2)OCO3)o1)NCCc1ccccc1Cl	8.86% (inactive)	
Cc1cc(N2CCN(C)CC2)nc2ccc(NC(=S)N3CCOCC3)cc12	20.9% (inactive)	
Cc1c(CN2CCC(n3nccc3NC(=O)CCc3ccccc3)CC2)cnn1C	-18.5% (inactive)	
O=C(Cn1nc(C(=O)O)c2ccccc2c1=O)Nc1ccc(F)cc1	18.6% (inactive)	
COc1ccc(NC(=O)CC(NC(C)c2ccccc2)C(=O)O)cc1 (centres undefined)	-12.4% (inactive)	
Cc1c(NC(=O)CSc2nnnn2-c2ccc(C(=O)O)cc2)c(=O)n(-c2ccccc2)n1C	-0.926% (inactive)	
CCc1ccc(NC(=O)CN2CCC(C(=O)c3ccc(OC)cc3)CC2)cc1	-0.195% (inactive)	
CCOCCCNc1nc(-c2ccccc2)nc2ccccc12	24.9% [at 1.91 µM] (inactive)	
C=CCNc1scc(-c2ccccc2)[n+]1CC=C		12.6 µM (active)
O=C(N/N=C1\CCSC1)c1cc(Cl)ccc1O		11.2 µM (active)
COc1ccc(-n2c(C)cc(C(=O)CSc3nnc(-c4cccs4)o3)c2C)cc1	-33.4% (inactive)	
COc1cccc(CNC(=O)c2nnn(CC(=O)Nc3cc(C)ccc3C)c2N)c1	-21.8% (inactive)	
CS(=O)(=O)N1CCN=C1SCc1ccc(F)cc1	-15% (inactive)	
Cc1c(C(=O)N/N=C/c2ccccc2)[nH]c2c([N+](=O)[O-])cccc12	-16.9% (inactive)	
COc1ccc(C(=O)NC2CCN(C(=S)Nc3ccccc3)CC2)cc1	-22.9% (inactive)	
CCOc1ccccc1NS(=O)(=O)c1cc2c3c(c1)C(C)C(=O)N3CCC2 (centres undefined)	8.24% (inactive)	
CCC1(C)Cc2c(sc3nc(SC)nc(N)c23)CO1 (centres undefined)	1.66% (inactive)	
O=C1OC2(CCCCC2)CC2=C1C1O[C@](c3ccsc3)(Cc3ccccc31)O2	-3.37% [at 10 µM] (inactive)	
O=C(CN1CCN(C(=O)C2CCCO2)CC1)Nc1c(Cl)cccc1Cl (centres undefined)	6% (inactive)	
COc1ccc(-n2ncc3c(SCC(=O)NNC(C)=O)ncnc32)cc1	-14.4% (inactive)	
CCOC(=O)c1c(-c2ccccc2)oc2cc(Br)c(O)c(C=O)c12	-14.8% (inactive)	
Cc1c(NC(=O)Nc2cccc([N+](=O)[O-])c2)c(=O)n(-c2ccccc2)n1C	-4.92% (inactive)	
COc1ccc(/C=N/NC(=O)C2CC2)c(OC)c1OC	21.1% (inactive)	
CN1CCN(C(=O)c2cnn(-c3ccccc3)c2NC(=O)c2ccc([N+](=O)[O-])cc2)CC1	-8.25% (inactive)	
CC(/C=N/NC(=O)c1ccncc1)=C\c1ccco1	-2.2% (inactive)	
O=C(NCc1ccccc1)c1onc(CSc2nc3ccccc3[nH]2)c1C(=O)NCc1ccccc1	7.32% (inactive)	

Structure (SMILES)	activity change, negative = inhibition	Potency
COc1cc2c(C(=O)O)c(C)n(C)c2c2ccccc12	13.6% (inactive)	
COc1cc(NC(=O)CN2C(=O)NC(C)(c3ccc(OC(F)F)cc3)C2=O)cc(OC)c1OC (centres undefined)	44% (inactive)	
COc1cccc(C(=O)Nc2nnc(S(=O)(=O)N(C)c3ccccc3)s2)c1	-1.13% (inactive)	
CCOc1ccc(CN2CCN(Cc3c[nH]c4ccccc34)CC2)cc1	-8.28% (inactive)	
Cc1ccc(S(=O)(=O)N2CCC(C)CC2)cc1C(=O)NCc1ccccn1	20.4% (inactive)	
O=C(Nc1cccc(-c2nc3ccccc3[nH]2)c1)c1ccc(C(=O)Nc2cccc(-c3nc4ccccc4[nH]3)c2)cc1		2 µM (active)
NS(=O)(=O)c1ccc(NC(=S)Nc2ccc(Br)c(Cl)c2)cc1	-26.3% (inactive)	
COc1cc(-c2c(-c3ccc4c(c3)OCO4)noc2C)ccc1F	-12.6% (inactive)	
c1ccc(-c2cc(N3CCCCC3)c3ccccc3n2)cc1		14.1 µM (active)
CC(C)c1nc(SCC(=O)Nc2cccc(C(=O)O)c2)c2c3c(sc2n1)CCCC3	10.5% (inactive)	
O=C(CCN1CCN(C/C=C/c2ccccc2)CC1)Nc1ccccc1Cl	-1.61% (inactive)	
Cc1ccnc(NS(=O)(=O)c2ccc(NC(=O)c3ccc(S(=O)(=O)N4CCOCC4)cc3)cc2)n1	1.69% (inactive)	
Cc1cccc(NC(=O)NC(=S)NC(=O)c2ccccc2)c1		2.51 µM (active)
COCC1CCN(C(=O)C2CCC(=O)N(Cc3cccc(C(F)(F)F)c3)C2)CC1 (centres undefined)	3.4% (inactive)	
CC(C)(C)Nc1c(N)c(=O)oc2ccccc12	13.4% (inactive)	
CCn1c(C)cc(=O)cc1-c1ccc(Cl)cc1	0.704% (inactive)	
Cc1cc2occ(CC(=O)NNC(=O)c3ccccc3F)c2cc1C	18.8% (inactive)	
O=C(COc1ccc2ccc(=O)oc2c1)NCC(O)c1ccccc1 (centres undefined)	0.846% (inactive)	
COc1ccc(N(CC(=O)Nc2cc(OC)cc(OC)c2)S(=O)(=O)c2c(C)n[nH]c2C)cc1	-11.3% (inactive)	
C=C(C)COc1ccc(-c2n[nH]c(C)c2-c2ccccc2)c(O)c1		7.08 µM (active)
O=C(Nc1ccncc1)Nc1ccc(F)cc1	-6.05% (inactive)	
CCOC(=O)c1c(NC(=S)NC)sc2c1CCCC2		0.891 µM (active)
Cc1cc(NC(=O)CCC(=O)N(CC(=O)NC2CCCC2)c2ccc(F)cc2)no1	-6.99% (inactive)	
COC(=O)c1ccc(CNC(=O)C2CCC(=O)N(Cc3cccc(F)c3)C2)cc1 (centres undefined)	8.55% (inactive)	
Cc1ccc(N(Cc2cc(=O)[nH]c3ccccc23)C(=O)CCl)cc1		15.8 µM (active)
COCC(=O)N1CCc2ccc(NC(=O)c3ccccc3Cl)cc2C1	8.09% [at 1.91 µM] (inactive)	

Structure (SMILES)	activity change, negative = inhibition	Potency
O=C(Nc1ccc(NC(=O)c2ccccc2F)cc1)c1ccccc1F	0.482% (inactive)	
CCNC(=S)N(CCc1c(C)[nH]c2ccc(C)cc12)Cc1ccco1		11.2 µM (active)
Cc1ccc(C)c(NC(=O)c2ccc3nccnc3c2)c1	15% (inactive)	
CC(=O)Nc1ccc(NC(=O)CN2C(=O)COc3ccc(S(=O)(=O)N4CCCCC4)cc32)cc1		inactive
Cc1ccc(S(=O)(=O)NCCC(=O)Nc2ccc(C)c(Cl)c2)cc1C	18.6% (inactive)	
COC(=O)c1ccc(CNC(=O)c2ccc3oc(C(C)C)nc3c2)cc1	-3.51% (inactive)	
O=C(COc1ccc(Cl)cc1Cl)N/N=C/c1ccccn1		12.6 µM (active)
Cn1c(Cc2cccs2)nnc1SCC(=O)Nc1ccccc1	1.98% (inactive)	
CCCOc1ccc(C(=O)NCCc2ccccc2)cc1		11.2 µM (active)
O=c1[nH]c(-c2cccs2)nc2ccccc12	33.6% (inactive)	
CC(C)c1ccc(C(=O)OC2CCOC2=O)cc1 (centres undefined)	-21.9% (inactive)	
Cn1cc(S(=O)(=O)Nc2ccc(Cl)cc2Cl)c(=O)n(C)c1=O	-23.8% (inactive)	
O=C(Nc1nnc(C2=COCCO2)o1)c1ccc([N+](=O)[O-])s1		2.82 µM (active)
CC(=O)c1c(C)oc2ccc(NS(=O)(=O)c3ccccc3)cc12	13.9% (inactive)	
Nc1nnn(CC(=O)N/N=C/c2ccccc2)n1	4.37% (inactive)	
Cc1ccc(SCc2c(C(=O)N/N=C/C3CC=CCC3)nnn2-c2nonc2N)cc1 (centres undefined)	-43.2% (inactive)	
COC(=O)c1cn(-c2ccccc2)nc1-c1cccnc1	-14.8% (inactive)	
CCC(C)(C)C1CCC(=NNC(=O)c2ccc(Br)o2)CC1 (centres undefined)		11.2 µM (active)
C/C(=N/NC(=S)Nc1ccccc1)c1ccc2c(c1)OCO2		1.26 µM (active)
O=C(Nc1cccc(-n2cnnn2)c1)c1cccnc1	12.2% (inactive)	
O=C(Nc1ccccc1C(=O)O)c1ccc(N2C(=O)C3CC=CCC3C2=O)cc1 (centres undefined)	-11.1% (inactive)	
CCOC(=O)c1cc2ccccc2n1CC(=O)c1ccccc1	0.755% (inactive)	
Cn1c(=O)c2ccccc2n(CC(=O)Nc2ccc3c(c2)OCCO3)c1=O	38.8% (inactive)	
COc1cc(/C=N\NC(=O)c2nonc2N)c(OC)cc1Br	-6.29% (inactive)	
CN(Cc1ccccc1)S(=O)(=O)c1nnc(NC(=O)c2ccccc2F)s1	14.3% (inactive)	
Cc1cccn2c(=O)c3cc(C(=O)NCC4CCCO4)c(=N)n(Cc4ccc(F)cc4)c3nc12 (centres undefined)	-18% (inactive)	
